Test results from PubChem BioAssay (NCI).
Compounds without any hit were thinned out: in the full panel of roughly 83,000, 20% have a hit.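 Compound tested at a single concentration for 48 hours in 96-well plates; a percent growth value below 10 was scored as active.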 Activity calls are given as the source filed them.

How the values were obtained:
Assay in all cases: NCI-60 one-dose screen, 48 h (100 = growth as untreated, 0 = no growth, -100 = all killed)
Settings in all cases: 10 µM unless noted
NCI-H23 lung = tested on: NCI-H23 lung
NCI-H226 lung = tested on: NCI-H226 lung
NCI-H322M lung = tested on: NCI-H322M lung
HOP-62 NSCLC = tested on: HOP-62 NSCLC
HOP-92 NSCLC = tested on: HOP-92 NSCLC
NCI-H522 lung = tested on: NCI-H522 lung
A549/ATCC NSCLC = tested on: A549/ATCC NSCLC
786-0 renal = tested on: 786-0 renal
COLO 205 colon = tested on: COLO 205 colon
NCI-H460 lung = tested on: NCI-H460 lung

Measured: growth

COc1ccc(/C=N/NC(=O)Cn2c(-c3ccc(S(C)(=O)=O)cc3)nc3cc(Cl)ccc32)cc1
active: NCI-H522 lung 2.78%
inactive: NCI-H23 lung 29.9% | NCI-H226 lung 57.1% | NCI-H322M lung 51.4% | HOP-62 NSCLC 30.5% | HOP-92 NSCLC 49.3% | A549/ATCC NSCLC 17.4% | 786-0 renal 39.2%

O=C(c1ccccc1)c1ccc(Cl)c([N+](=O)[O-])c1
inactive: NCI-H23 lung 100% | NCI-H226 lung 104% | NCI-H322M lung 90.6% | HOP-62 NSCLC 124% | HOP-92 NSCLC 99.1% | NCI-H522 lung 77% | A549/ATCC NSCLC 103% | 786-0 renal 103%

O=C1CC(c2ccc3c(c2)OCO3)Nc2cc3c(cc21)OCO3 (configuration not stated)
active: NCI-H522 lung -9.02% | COLO 205 colon -27.1%
inactive: NCI-H23 lung 44.5% | NCI-H226 lung 64.5% | NCI-H322M lung 57.5% | HOP-62 NSCLC 29.7% | HOP-92 NSCLC 29.2% | A549/ATCC NSCLC 10.1% | 786-0 renal 30.8%

OC(CBr)c1ccnc2ccccc12 (configuration not stated)
inactive: NCI-H23 lung 96.8% | NCI-H226 lung 92.3% | NCI-H322M lung 102% | HOP-62 NSCLC 99.1% | HOP-92 NSCLC 89.3% | NCI-H522 lung 71.8% | 786-0 renal 99.1%

CCCCS(=O)(=O)Oc1ccc(-c2nc(C)c(C(=O)OCC)s2)cc1C=O
inactive: NCI-H23 lung 84% | NCI-H226 lung 87.1% | NCI-H322M lung 86.7% | HOP-62 NSCLC 68.4% | HOP-92 NSCLC 69.5% | NCI-H522 lung 58.3% | A549/ATCC NSCLC 101% | 786-0 renal 74.4% | COLO 205 colon 106%

Nc1ccc(S(=O)(=O)Nc2ccsc2-c2nc(-c3ccccc3)no2)cc1
inactive: NCI-H23 lung 83.5% | NCI-H226 lung 84.5% | NCI-H322M lung 83.3% | HOP-62 NSCLC 35.8% | HOP-92 NSCLC 62.2% | NCI-H522 lung 30.2% | A549/ATCC NSCLC 42.7% | 786-0 renal 86%

COc1cc(-c2ccc(N=Nc3c(O)c(C(=O)Nc4ccccc4OC)cc4ccccc34)c(OC)c2)ccc1N=Nc1c(O)c(C(=O)Nc2ccccc2OC)cc2ccccc12
inactive: NCI-H23 lung 93.5% | NCI-H226 lung 94.1% | NCI-H322M lung 86.8% | HOP-62 NSCLC 80.6% | HOP-92 NSCLC 77.6% | NCI-H522 lung 90.4% | A549/ATCC NSCLC 95.6% | 786-0 renal 87.2%

CCCCCCCCc1cc[n+](CC(=O)c2ccc(Br)cc2)cc1
inactive: NCI-H23 lung 49.5% | NCI-H226 lung 53.6% | NCI-H322M lung 96.2% | HOP-92 NSCLC 24.1% | 786-0 renal 16.6%
active: HOP-62 NSCLC 8% | NCI-H522 lung -91.5% | A549/ATCC NSCLC -84.1%

c1ccc2[nH]c(SSc3nc4ncncc4[nH]3)nc2c1
inactive: NCI-H23 lung 32.1% | NCI-H226 lung 57.6% | NCI-H322M lung 73.5% | HOP-62 NSCLC 21.2% | NCI-H460 lung 42.7% | HOP-92 NSCLC 27.5% | 786-0 renal 16%

Nc1ccc(-c2cc3c(Nc4ccc(OCc5cccc(F)c5)c(Cl)c4)ncnc3s2)cc1
inactive: NCI-H23 lung 68.6% | NCI-H226 lung 53.5% | NCI-H322M lung 26.6% | HOP-62 NSCLC 62.3% | HOP-92 NSCLC 45.8% | NCI-H522 lung 13.1% | A549/ATCC NSCLC 21.2% | 786-0 renal 37.2%

Cn1c(NCCc2ccc(O)c(O)c2)nc2c1c(=O)n(Cc1ccc(Cl)cc1)c(=O)n2C
inactive: NCI-H23 lung 79.1% | NCI-H226 lung 84.5% | NCI-H322M lung 77.2% | HOP-62 NSCLC 88.5% | HOP-92 NSCLC 47.1% | A549/ATCC NSCLC 104% | 786-0 renal 92.1%
active: NCI-H522 lung -10.7%

CN(C)c1ccc(/C=C2\C=C(c3ccccc3)N(CCc3ccccc3)C2=O)cc1
active: HOP-62 NSCLC -14%
inactive: NCI-H23 lung 64.2% | NCI-H226 lung 52.8% | NCI-H322M lung 71.9% | HOP-92 NSCLC 51.2% | NCI-H522 lung 50.6% | A549/ATCC NSCLC 34.8% | 786-0 renal 48.9%

CNC(=O)NCC1OC(n2cnc3c(NC(=O)Nc4ccccc4)ncnc32)C2OC(C)(C)OC12 (configuration not stated)
inactive: NCI-H23 lung 87.3% | NCI-H226 lung 109% | NCI-H322M lung 101% | HOP-62 NSCLC 99.3% | HOP-92 NSCLC 14.4% | NCI-H522 lung 103% | A549/ATCC NSCLC 103% | 786-0 renal 105%

COc1cc2c(cc1OC)-c1ccc3cc4c(cc3c1N(CCCN1CCCCC1)C2)OCO4
inactive: NCI-H23 lung 70.4% | NCI-H226 lung 75.8% | NCI-H322M lung 63.6% | HOP-62 NSCLC 56% | HOP-92 NSCLC 23.2% | NCI-H522 lung 41.6% | A549/ATCC NSCLC 49.5% | 786-0 renal 40.1%

COc1ccc(-c2cc(-c3ccc(Nc4nc(Nc5ccccc5)nc(Nc5ccc(Cl)cc5)n4)cc3)nc(N)n2)cc1
inactive: NCI-H23 lung 56.6% | NCI-H226 lung 81.2% | NCI-H322M lung 83.3% | HOP-62 NSCLC 57.2% | HOP-92 NSCLC 37.6% | NCI-H522 lung 76.3% | A549/ATCC NSCLC 79.5% | 786-0 renal 51.5%

Cc1ccccc1NC(=O)CN(C)C
inactive: NCI-H23 lung 95.7% | NCI-H226 lung 97.9% | NCI-H322M lung 89.9% | HOP-62 NSCLC 97.9% | HOP-92 NSCLC 123% | NCI-H522 lung 82.6% | 786-0 renal 99.7%

CCCCOc1ccc(NC(=O)n2nc(N=NN(C)C)c3ccc(Cl)cc32)cc1
inactive: NCI-H23 lung 94.2% | NCI-H226 lung 96.3% | NCI-H322M lung 99.4% | HOP-62 NSCLC 88.3% | HOP-92 NSCLC 93% | NCI-H522 lung 90.1% | A549/ATCC NSCLC 111% | 786-0 renal 109%

CCC(=O)OC1=C(C)SC2=NC(c3ccc(Cl)c(Cl)c3)=CC(c3cc(OC)c(OC)c(OC)c3)N21 (configuration not stated)
inactive: NCI-H23 lung 98.5% | NCI-H226 lung 95% | NCI-H322M lung 97.4% | HOP-62 NSCLC 95.9% | HOP-92 NSCLC 67.9% | NCI-H522 lung 97.8% | A549/ATCC NSCLC 105% | 786-0 renal 104%

CCCc1nc2ccccn2c1Nc1ccc(C(=O)NO)cc1
inactive: NCI-H23 lung 61.4% | NCI-H226 lung 92.6% | NCI-H322M lung 97.4% | HOP-62 NSCLC 90.4% | HOP-92 NSCLC 103% | A549/ATCC NSCLC 97.1% | 786-0 renal 95.5%

COc1ccc(OC)c(/C=C2\COc3ccc(O)cc3C2=O)c1
inactive: NCI-H23 lung 104% | NCI-H226 lung 98.5% | NCI-H322M lung 92.3% | HOP-62 NSCLC 108% | NCI-H460 lung 101% | HOP-92 NSCLC 93.7% | A549/ATCC NSCLC 101% | 786-0 renal 96.4% | COLO 205 colon 109%

CCCCCCNC(=O)c1cc(NCc2cc(O)ccc2O)ccc1O
inactive: NCI-H23 lung 87.5% | NCI-H226 lung 92.3% | NCI-H322M lung 89.2% | HOP-62 NSCLC 70.9% | HOP-92 NSCLC 24% | A549/ATCC NSCLC 70.5% | 786-0 renal 45.9% | COLO 205 colon 96.9%
active: NCI-H522 lung -62.3%

CN(C)S(=O)(=O)n1cnc([C@@H]2[C@@H]3C(=O)OC[C@@H]3C[C@]23N=CN(Cc2ccccc2)C3=O)c1
inactive: NCI-H23 lung 128% | NCI-H226 lung 110% | NCI-H322M lung 110% | HOP-62 NSCLC 95.9% | HOP-92 NSCLC 110% | NCI-H522 lung 102% | A549/ATCC NSCLC 123% | 786-0 renal 102% | COLO 205 colon 118%

N#Cc1c(Oc2ccc([N+](=O)[O-])cc2)nc2sc3cc(Cl)ccc3n2c1=N
inactive: NCI-H23 lung 73.7% | NCI-H226 lung 56.8% | NCI-H322M lung 98.2% | HOP-62 NSCLC 107% | HOP-92 NSCLC 83.7% | A549/ATCC NSCLC 72.9% | 786-0 renal 64.3%

CCCCOC(=O)c1ccc(NC(=O)C(C)N2CCOCC2)cc1 (configuration not stated)
inactive: NCI-H23 lung 98.5% | NCI-H226 lung 84.3% | NCI-H322M lung 95.7% | HOP-62 NSCLC 99.5% | HOP-92 NSCLC 76.7% | NCI-H522 lung 67.9% | A549/ATCC NSCLC 97.3% | 786-0 renal 99.1%

Fc1ccc(Nc2nc3nonc3nc2Nc2ccc(F)cc2)cc1
inactive: NCI-H226 lung 14.9%
active: NCI-H23 lung 2.78% | NCI-H322M lung 1.32% | HOP-62 NSCLC -5.63% | HOP-92 NSCLC -30.5% | NCI-H522 lung -23.9% | A549/ATCC NSCLC 6.26% | COLO 205 colon -80.2%

O=C1c2ccccc2C(=O)c2cc(Cn3cc[n+](Cc4ccc5ccccc5c4)c3)ccc21
inactive: NCI-H23 lung 75.6% | NCI-H226 lung 83.3% | NCI-H322M lung 91% | HOP-62 NSCLC 107% | HOP-92 NSCLC 47.8% | NCI-H522 lung 38.9% | A549/ATCC NSCLC 110% | 786-0 renal 98.8%

C=C1C(=O)O[C@H]2[C@H]1CC/C(COC(=O)/C=C\C(=O)NCc1ccc(Cn3c(=O)sn(-c4ccc(OC)cc4)c3=O)cc1)=C\CC[C@@]1(C)O[C@@H]21
inactive: NCI-H322M lung 32.4% | A549/ATCC NSCLC 12.6%
active: NCI-H23 lung -69.9% | NCI-H226 lung -65.9% | HOP-62 NSCLC -20.4% | HOP-92 NSCLC -65% | NCI-H522 lung -45.2% | 786-0 renal -57.9%

CCNCCNc1cc(-c2cccc(C(F)(F)F)c2)c(C#N)c2nc3ccccc3n12
active: NCI-H23 lung -57.6% | NCI-H226 lung -67.2% | NCI-H322M lung -63.1% | HOP-62 NSCLC -75.1% | HOP-92 NSCLC -58.1% | NCI-H522 lung -71.3% | A549/ATCC NSCLC -91.9% | 786-0 renal -88%

C=C1c2c(C)nn(-c3ccc(NC(C)=O)cc3)c2N(C)C23CC1C1(C)c4c(C)nn(-c5ccc(NC(C)=O)cc5)c4N(C)C(C)(CC12)C3 (configuration not stated)
inactive: NCI-H23 lung 58.2% | NCI-H226 lung 47.2% | NCI-H322M lung 61.2% | HOP-62 NSCLC 55.9% | HOP-92 NSCLC 65% | NCI-H522 lung 42.9% | A549/ATCC NSCLC 26.3% | 786-0 renal 43.5%

O=C1Nc2ccccc2/C1=N/N=C/c1ccsc1
inactive: NCI-H23 lung 95.2% | NCI-H226 lung 106% | HOP-62 NSCLC 110% | NCI-H460 lung 105% | HOP-92 NSCLC 109% | NCI-H522 lung 93.8% | 786-0 renal 108%

CCc1cc(Cc2cc(CC)cc(C(C)(C)C)c2O)c(O)c(C(C)(C)C)c1
inactive: NCI-H23 lung 17.5% | NCI-H226 lung 48.6% | HOP-62 NSCLC 34.7% | NCI-H522 lung 22.2% | A549/ATCC NSCLC 23.8% | 786-0 renal 23.6%
active: NCI-H460 lung 4.34% | HOP-92 NSCLC -22.6%
